Source: PubChem BioAssay (NCATS)
Records with an inconclusive call do not appear. The source made the active and inactive calls. Calls follow the shape of the dose curve; as a rule, active = well fitted inhibition curve with a large enough effect; inconclusive = small, poorly fitted or top-dose-only effect; inactive = flat fitted curve, though single readings scatter.

Key:
Assay in all cases: qHTS profiling for inhibitors of Plasmodium falciparum proliferation (AID 504749); also: nearly all actives have a fitted effect of over 60% in size
Details in all cases: P. falciparum in erythrocytes, SYBR Green DNA, 72 h; series mostly up to 28.7 µM
DIV30 = system: DIV30
Outline: (§1)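 Three-day growth assay of blood-stage parasites in erythrocytes (0.3% parasitemia, 2.5% hematocrit) at 37 C, 5% CO2, quantified by SYBR Green DNA staining after overnight detergent lysis.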

Dd2 = system: Dd2
Outline: as §1

ECU = system: ECU
Outline: as §1

FAB9 = system: FAB9
Outline: as §1

GB4 = system: GB4
Outline: as §1

HB3 = system: HB3
Outline: as §1

ICS = system: ICS
Outline: as §1

JCK = system: JCK
Outline: as §1

N140 = system: N140
Outline: as §1

P93_24 = system: P93_24
Outline: as §1

Measured: Potency

CC(CSC(=O)c1ccccc1)C(=O)N1C[C@@H](Sc2ccccc2)C[C@H]1C(=O)O (some centres undefined)
inactive: all assays above

Cc1ccc(S(=O)(=O)NC(=O)NC2CCCCCCC2)cc1
inactive: all assays above

Cc1ccc(C(C)C)c(O)c1
inactive: all assays above

CCS(=O)(=O)CCn1c([N+](=O)[O-])cnc1C
inactive: all assays above

CCOC(=O)[C@H](CCc1ccccc1)N[C@@H](C)C(=O)N1CCC[C@H]1C(=O)O
inactive: all assays above

O=C(/C=C/c1ccccc1)OCc1ccccc1
not listed: ICS
inactive: all other assays above

COc1ccccc1OC(=O)Oc1ccccc1OC
inactive: all assays above

CC(C)(C)C(=O)OCOC(=O)[C@@H]1N2C(=O)[C@@H](NC(=O)[C@H](N)c3ccccc3)[C@H]2SC1(C)C
inactive: all assays above

OCc1ccc(Cl)cc1Cl
inactive: all assays above

O=C(OOC(=O)c1ccccc1)c1ccccc1
inactive: all assays above

CCN(CC)CCc1nc(-c2ccccc2)no1
inactive: all assays above

COc1cc(C(=O)NCCCCCC(=O)O)cc(OC)c1OC
not listed: JCK
inactive: all other assays above

O=C(O)CCCCC1CCSS1 (centres undefined)
inactive: all assays above

NC(=O)NS(=O)(=O)c1ccc(N)cc1
not listed: ICS
inactive: all other assays above

CC(C)CCOC(=O)c1ccc(N(C)C)cc1
not listed: N140
inactive: all other assays above

CN1C(C)(C)CCCC1(C)C
inactive: all assays above

COc1ccc(C(=O)N2CCN(CC(=O)N3CCOCC3)CC2)cc1
inactive: all assays above

CC(=O)Nc1cccc(O)c1
inactive: all assays above

C[C@H]1COc2c(C3(N)CC3)c(F)cc3c(=O)c(C(=O)O)cn1c23
not listed: GB4
inactive: all other assays above

Cc1cc(C)c(NC(=O)CN(CC(=O)O)CC(=O)O)c(C)c1Br
not listed: ECU | N140 | P93_24
inactive: all other assays above

CN1CCCN=C1COC(=O)C(O)(c1ccccc1)C1CCCCC1 (centres undefined)
not listed: GB4
inactive: all other assays above

NC(=O)CCCCC1CCSS1 (centres undefined)
inactive: Dd2 | FAB9 | JCK | N140

CC(=O)SC[C@@H](Cc1ccccc1)C(=O)NCC(=O)OCc1ccccc1
not listed: ICS
inactive: all other assays above
